The source of these data is PubChem BioAssay (NCI).

The panel holds about 83,000 compounds, 20% with a hit somewhere; the sample as a whole holds those more often.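 Single-dose data. Exposure time 48 hours. Values below 10 considered active.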 A number with no mark means an inactive call. Active and inactive are the calls of the source.

The first experiment has as its system SF-539 CNS. Kind of experiment: NCI-60 one-dose screen, 48 h (100 = growth as untreated, 0 = no growth, -100 = all killed). As to conditions: 10 µM unless noted.
As for `NC1=NC(c2cccc(Br)c2)c2sc3ccc(Cl)cc3c2N1` (stereo unspecified), the growth was 108%.
On the same count and under the same terms, the figure for `CCCCn1c(-c2ccc(-c3nc(-c4ccc(Cl)cc4)no3)cc2)nc(-c2ccccc2)c1-c1ccccc1` is 85.5%.
For the compound `CCc1ccccc1-n1c(N)c(C#N)c(-c2ccc(Cl)cc2)c(C#N)c1=O`, the growth was 103%.
Still for that read-out and setting: to `Cc1ccc(/C=N\NC(=O)c2[nH]c3ccc(F)cc3c2-c2ccccc2)cc1` belongs 21.4%; to `COc1ccc(/C=C/c2c(C(=O)/C=C/c3ccc(C(F)(F)F)cc3)c(C)nc3ccccc23)cc1`, -76.2% (active).
Same read-out and setting: the figure for `Cc1c(C(=O)/C=C/Nc2c(Cl)cc(S(N)(=O)=O)cc2Cl)sc2nc3ccccc3n12` is 96.6%.
On the same count and under the same terms, the figure for `CC(=O)N1N=C(c2ccc(Nc3nc(Nc4ccc(F)cc4)nc(Nc4ccc(Cl)cc4)n3)cc2)CC1c1ccc(Cl)cc1` (stereo unspecified) is 109%; for `COc1ccccc1/C=C1\Oc2cc(OCCN3CCC(Cc4ccccc4)CC3)ccc2C1=O` it is 93.8%.
With `Cc1nc2ccccc2c(/C=C/c2ccccc2)c1C(=O)/C=C/c1ccc(C(F)(F)F)cc1`, the growth was -84.9% (active).
For the compound `Cc1[nH]c(C(=O)Nc2ccc(C(=O)N3CCNCC3)cc2OC(C)C)c(Cl)c1Cl`, the growth was 80.8%.
Same read-out and setting: to `CN1C(=O)N(C)C2Nn3c(s/c(=C\c4ccccc4)c3=O)=NC21` (stereo unspecified) belongs 100%; to `COc1ccc([C@H]2c3cc(OC)c(OC)cc3C=C(C=O)C2CO)cc1OC` (stereo partly specified), 38%.
On the same count and under the same terms, the figure for `O=c1n(Cc2ccc3ccccc3c2)ccn1Cc1ccc2ccccc2c1` is 87.7%; for `N/C(=N\c1nc2ccccc2s1)NC(=O)Nc1cccc2ccccc12` it is -21% (active); for `O=C(N=c1oc2ccccc2cc1-c1cc2ccccc2[nH]1)Nc1ccc(Cl)cc1` it is 90.6%.
Consider `Fc1cc(-c2nnc3sc(-c4ccc(Cl)cc4Cl)nn23)c(Cl)cc1Cl`, for which the growth is 108%.
On the same count and under the same terms, the figure for `CSc1ccc2c(c1)c(CCN)c(C)n2Cc1ccc(Cl)c(Cl)c1` is -82.8% (active); for `OC(c1ccccc1)C(NC(Cc1ccccc1)c1ccccc1)c1ccccc1` (stereo unspecified) it is 96.7%.
Same read-out and setting: the figure for `O=C(/C=C/c1ccc([N+](=O)[O-])o1)NNC(=O)c1cc2ccccc2cc1O` is -22.6% (active).
The same measure, in the same setting: the figure for `CCCCCCCCCCCCCCCCCCOc1ccccc1CC(=O)OCC[N+](CC)(CC)CC` is 18.5%; for `Cc1c(C(=O)NCCN2CCOCC2)cn2ncnc(Oc3ccc(NC(=O)Nc4ccc(Cl)c(C(F)(F)F)c4)cc3)c12` it is -2.93% (active).
In the case of `Cc1ccc2c(n1)C(=O)C(Cl)=C(Nc1ccccc1C(C)C)C2=O`, the growth was 65.9%.
On the same count and under the same terms, to `Nc1cc2c(cc1Br)-c1cc(Cl)ccc1C2=O` belongs 99.2%; to `Cc1nn(-c2ccccc2)c2c1N=c1s/c(=C\c3ccc(C(F)(F)F)cc3)c(=O)n1CN2`, 67.8%.
Regarding `COc1ccc2c(c1)/C(=C/c1sc(=S)n(Cc3ccco3)c1O)C=N2`, the growth is 11.2%.
Consider `COc1nc2ccccc2cc1-c1nc2c(cnn2-c2ccccc2)c(=O)[nH]1`, for which the growth was 28.9%.
On to `Cc1[nH]c(C(=O)Nc2ccc(C(=O)NCCN)cc2OC(C)C)c(Cl)c1Cl`, for which the growth was -22.3% (active).
With `CC(C)c1cc(C(C)C)c(S(=O)(=O)Oc2ccc(NC(=O)c3ccc(Cl)cc3)cc2)c(C(C)C)c1`, the growth is 73.6%.
Still for that read-out and setting: to `CN1C(=O)CNC(=O)[C@H](NC(=O)c2nc3ccccc3cc2O)CSSC[C@H]1C(=O)NCCCc1nc2ccccc2cc1O` belongs 82%; to `O=S(=O)(Nc1ccc(-c2nc(-c3cccc(OCCN4CCOCC4)c3)c(-c3ccnc(Br)c3)[nH]2)cc1)c1ccccc1`, 38.1%; to `COc1ccc(-c2cc3c4c(nc5ccccc5c4c2)CC(c2cc(OC)c(OC)c(OC)c2)O3)cc1` (stereo unspecified), -16% (active).
Same read-out and setting: to `COc1ccc(/C=N/Nc2cc(=O)[nH]c3ccc(Cl)cc23)cc1` belongs 97.2%; to `COc1ccc(S(=O)(=O)n2c3ccccc3n3ncc(-c4nnc(C)o4)c23)cc1`, -1.67% (active); to `CCc1cccc2c3c(sc12)C(c1ccc(Cl)cc1)C(C#N)=C(N)O3` (stereo unspecified), -15.4% (active).
Same read-out and setting: to `Clc1ccc(C(/C=C/c2sc(Cl)nc2Cl)=N/Nc2cc(Cl)cc(Cl)c2)cc1` belongs 106%; to `NCCCNc1nc2ccccc2c2c(=O)c3cc(OC(F)(F)F)ccc3sc12`, -72% (active); to `Cc1cc(-c2cc(C)c(N)cc2C)c(C)cc1N`, 97.5%.
For the compound `O=C(Nc1ccc(F)cc1F)c1cc(F)ccc1O`, the growth is 17.1%.

Another experiment concerns UACC-257 melanoma. The experiment is described as above. The following applies: 10 µM unless noted.
For the compound `NC1=NC(c2cccc(Br)c2)c2sc3ccc(Cl)cc3c2N1` (stereo unspecified), the growth was 98.8%.
Consider `CCCCn1c(-c2ccc(-c3nc(-c4ccc(Cl)cc4)no3)cc2)nc(-c2ccccc2)c1-c1ccccc1`, for which the growth is 97.8%.
On the same count and under the same terms, the figure for `CCc1ccccc1-n1c(N)c(C#N)c(-c2ccc(Cl)cc2)c(C#N)c1=O` is 125%; for `Cc1ccc(/C=N\NC(=O)c2[nH]c3ccc(F)cc3c2-c2ccccc2)cc1` it is 59.7%.
Same read-out and setting: to `COc1ccc(/C=C/c2c(C(=O)/C=C/c3ccc(C(F)(F)F)cc3)c(C)nc3ccccc23)cc1` belongs -38% (active); to `Cc1c(C(=O)/C=C/Nc2c(Cl)cc(S(N)(=O)=O)cc2Cl)sc2nc3ccccc3n12`, 105%; to `CC(=O)N1N=C(c2ccc(Nc3nc(Nc4ccc(F)cc4)nc(Nc4ccc(Cl)cc4)n3)cc2)CC1c1ccc(Cl)cc1` (stereo unspecified), 104%.
Still for that read-out and setting: the figure for `COc1ccccc1/C=C1\Oc2cc(OCCN3CCC(Cc4ccccc4)CC3)ccc2C1=O` is 95.1%.
As for `Cc1nc2ccccc2c(/C=C/c2ccccc2)c1C(=O)/C=C/c1ccc(C(F)(F)F)cc1`, the growth was -21.9% (active).
Consider `Cc1[nH]c(C(=O)Nc2ccc(C(=O)N3CCNCC3)cc2OC(C)C)c(Cl)c1Cl`, for which the growth was 101%.
The same measure, in the same setting: the figure for `CN1C(=O)N(C)C2Nn3c(s/c(=C\c4ccccc4)c3=O)=NC21` (stereo unspecified) is 94.1%; for `COc1ccc([C@H]2c3cc(OC)c(OC)cc3C=C(C=O)C2CO)cc1OC` (stereo partly specified) it is 39.7%.
As to `O=c1n(Cc2ccc3ccccc3c2)ccn1Cc1ccc2ccccc2c1`, the growth was 101%.
`N/C(=N\c1nc2ccccc2s1)NC(=O)Nc1cccc2ccccc12`: the growth is 67.4%.
For the compound `O=C(N=c1oc2ccccc2cc1-c1cc2ccccc2[nH]1)Nc1ccc(Cl)cc1`, the growth is 108%.
The same measure, in the same setting: the figure for `Fc1cc(-c2nnc3sc(-c4ccc(Cl)cc4Cl)nn23)c(Cl)cc1Cl` is 85.1%; for `CSc1ccc2c(c1)c(CCN)c(C)n2Cc1ccc(Cl)c(Cl)c1` it is -73.3% (active); for `OC(c1ccccc1)C(NC(Cc1ccccc1)c1ccccc1)c1ccccc1` (stereo unspecified) it is 91.6%.
Still for that read-out and setting: the figure for `O=C(/C=C/c1ccc([N+](=O)[O-])o1)NNC(=O)c1cc2ccccc2cc1O` is -16.5% (active); for `CCCCCCCCCCCCCCCCCCOc1ccccc1CC(=O)OCC[N+](CC)(CC)CC` it is 48.1%.
The same measure, in the same setting: the figure for `Cc1c(C(=O)NCCN2CCOCC2)cn2ncnc(Oc3ccc(NC(=O)Nc4ccc(Cl)c(C(F)(F)F)c4)cc3)c12` is 24.3%; for `Cc1ccc2c(n1)C(=O)C(Cl)=C(Nc1ccccc1C(C)C)C2=O` it is 24.9%.
For the compound `Nc1cc2c(cc1Br)-c1cc(Cl)ccc1C2=O`, the growth is 103%.
Regarding `Cc1nn(-c2ccccc2)c2c1N=c1s/c(=C\c3ccc(C(F)(F)F)cc3)c(=O)n1CN2`, the growth is -1.84% (active).
Still for that read-out and setting: to `COc1ccc2c(c1)/C(=C/c1sc(=S)n(Cc3ccco3)c1O)C=N2` belongs 61.3%.
On the same count and under the same terms, to `COc1nc2ccccc2cc1-c1nc2c(cnn2-c2ccccc2)c(=O)[nH]1` belongs 55.5%; to `Cc1[nH]c(C(=O)Nc2ccc(C(=O)NCCN)cc2OC(C)C)c(Cl)c1Cl`, 105%; to `CC(C)c1cc(C(C)C)c(S(=O)(=O)Oc2ccc(NC(=O)c3ccc(Cl)cc3)cc2)c(C(C)C)c1`, 24.7%.
Same read-out and setting: the figure for `CN1C(=O)CNC(=O)[C@H](NC(=O)c2nc3ccccc3cc2O)CSSC[C@H]1C(=O)NCCCc1nc2ccccc2cc1O` is 83.9%.
On to `O=S(=O)(Nc1ccc(-c2nc(-c3cccc(OCCN4CCOCC4)c3)c(-c3ccnc(Br)c3)[nH]2)cc1)c1ccccc1`, for which the growth is 53.1%.
Same read-out and setting: to `COc1ccc(-c2cc3c4c(nc5ccccc5c4c2)CC(c2cc(OC)c(OC)c(OC)c2)O3)cc1` (stereo unspecified) belongs 46.3%.
The same measure, in the same setting: the figure for `COc1ccc(/C=N/Nc2cc(=O)[nH]c3ccc(Cl)cc23)cc1` is 81.7%.
Still for that read-out and setting: the figure for `COc1ccc(S(=O)(=O)n2c3ccccc3n3ncc(-c4nnc(C)o4)c23)cc1` is 84.1%.
As for `CCc1cccc2c3c(sc12)C(c1ccc(Cl)cc1)C(C#N)=C(N)O3` (stereo unspecified), the growth is 80%.
Still for that read-out and setting: the figure for `Clc1ccc(C(/C=C/c2sc(Cl)nc2Cl)=N/Nc2cc(Cl)cc(Cl)c2)cc1` is 99.1%; for `NCCCNc1nc2ccccc2c2c(=O)c3cc(OC(F)(F)F)ccc3sc12` it is 104%; for `Cc1cc(-c2cc(C)c(N)cc2C)c(C)cc1N` it is 90.5%.
Same read-out and setting: to `O=C(Nc1ccc(F)cc1F)c1cc(F)ccc1O` belongs -8.33% (active).
